Results on 75 compounds are retold here after PubChem BioAssay AID493191 (Broad Institute, 2011).

Screen size: about 1,300 compounds; about 330 (25%) were called active. The rule behind the calls is not given here. The list is a sample of the results. Entries with a potency or affinity are not part of this list.

The assay can be described thus: MALME3 melanoma cell viability loss, dose response, orthogonal assay for MITF inhibitor project, CellTiter-Glo, cherry-picked (AID 493191). Conditions: CellTiter-Glo luminescence, 24 h; series mostly up to 35 µM. A general note: ATP-based viability assays read luminescence as a measure of living cells.
With `CCN1CCc2c(sc(NC(=O)c3ccc(S(=O)(=O)N4CCCC4)cc3)c2C(=O)NC)C1`, the compound was called inactive.

With `COc1ccc2nc(C)cc(SCC(=O)N/N=C/c3ccc(O)cc3O)c2c1`, the outcome was inactive.

On to `COc1ccc(-c2nc(-c3ccncc3)no2)cc1OC`, for which the outcome was inactive.

For the compound `COc1ccc(-c2cc(-c3ccccc3O)[nH]n2)cc1OC`, the result was inactive.

On to `COc1ccc(/C=N/Nc2ccccn2)cc1OC`, for which the call was inactive.

On to `O=C(Nc1nc2cc3c(cc2s1)OCO3)C1=COCCO1`, for which the compound was called inactive.

Consider `Cc1c(C#N)c(NC(=O)CCl)n(Cc2ccc(F)cc2)c1C`, for which the outcome was inactive.

On to `O=C(CCC(=O)c1ccc[nH]1)c1ccc(Cl)cc1`, for which the outcome was inactive.

`C=CCn1c(C)cc(C(=O)Cn2ncc(Cl)c(Cl)c2=O)c1C`: the compound was classed as inactive.

Take `Nc1nc2n[nH]nc2c(=O)[nH]1`: the result was inactive.

Take `CC(C)c1ccc(/C=C2\SC(=S)N(CCC(=O)N3CCCCC3CCO)C2=O)cc1` (stereo not given): the compound was classed as inactive.

Turning to `CSc1nc(N)n2nc(-c3ccccc3)cc2n1`, the compound was called inactive.

Turning to `O=C(Nc1ccc2c(c1)OCCO2)c1ccoc1`, the call was inactive.

As to `Cc1ccc(-c2noc(-c3ccno3)n2)cc1`, the result was inactive.

As to `CC(=C/c1ccco1)/C=N/N1CCN(c2ccccc2)CC1`, the result was inactive.

As to `COc1ccc2nc(C)cc(NCc3cccc(C(F)(F)F)c3)c2c1`, the call was inactive.

Turning to `COC(=O)C1=C(CN2CCCc3ccccc32)NC(=O)NC1c1ccc(F)cc1` (stereo not given), the compound was called inactive.

For `O=[N+]([O-])c1cccc(/C=N/Nc2ncc(Br)cn2)c1`, the result was inactive.

Regarding `O=C(CSCC(=O)Nc1ccccc1)N/N=C/c1c(O)ccc2ccccc12`, the result was inactive.

For the compound `Cc1cc2oc(=O)cc(C)c2cc1NC(=O)CCC(=O)O`, the compound was classed as inactive.

On to `O=C(CNc1ccc2ccccc2c1)N/N=C/c1ccc([N+](=O)[O-])o1`, for which the compound was called inactive.

On to `C=CCSC(=S)NC1CCS(=O)(=O)C1` (stereo not given), for which the call was inactive.

On to `CCOC(=O)COc1ccc2ccccc2c1/C=C/[N+](=O)[O-]`, for which the call was inactive.

Take `N/C(CS(=O)(=O)c1ccccn1)=N\OC(=O)c1ccccc1Cl`: the outcome was inactive.

For the compound `O=C(O)/C=C/C(=O)c1ccc2c(c1)CCc1ccccc1-2`, the call was inactive.

With `C=CCN1C(=O)S/C(=C\c2ccc(N3CCOCC3)cc2C)C1=O`, the compound was classed as inactive.

Take `CC(=O)Nc1ccc(-c2nc3ccccc3o2)cc1`: the call was inactive.

For `CC(=O)Nc1cccc(-c2nnc(-c3ccccc3)o2)c1`, the compound was classed as inactive.

Consider `COc1cccc(/C=N/NC(=O)CN2CC(c3ccccc3)CC2=O)c1OC` (stereo not given), for which the outcome was inactive.

As to `c1ccc(Cc2cc(-c3ccccc3)on2)cc1`, the result was inactive.

Take `O=C(Nc1ccc(Cl)cc1)Nc1cccc(C(=O)O)c1`: the result was inactive.

For `COc1ccc(NC(=O)NC(=O)c2ccccc2)cc1`, the outcome was inactive.

Consider `Cc1ccc(NC(=O)c2ccccc2)cc1`, for which the outcome was inactive.

Consider `Cc1ccc(C(=O)Nc2cnc3ccccc3c2)cc1`, for which the compound was classed as inactive.

Regarding `Cc1ccc(NC(=O)c2cc(-c3cccs3)on2)cc1`, the outcome was inactive.

For `CCN(CC)CCNC(=O)c1ccc(NC(=O)c2cccc(S(=O)(=O)N3c4ccccc4CC3C)c2)cc1` (stereo not given), the compound was classed as inactive.

For `O=[N+]([O-])/C=C\c1ccc(N2CCCC2)c(F)c1`, the compound was classed as inactive.

As for `CN(C)c1ccc(C2=NOC(CN3C(=O)c4ccccc4S3(=O)=O)C2)cc1` (stereo not given), the outcome was inactive.

For the compound `Cn1cccc1C(=O)NC(=O)COC(=O)c1ccc(S(C)(=O)=O)c([N+](=O)[O-])c1`, the compound was classed as inactive.

With `CCC(=O)Nc1cc(C(=O)OCC(=O)c2ccccc2Cl)ccc1C`, the call was inactive.

On to `O=C(NCCNc1ccccc1[N+](=O)[O-])c1cc(F)c(F)cc1Cl`, for which the call was inactive.

As for `O=C(NC1CC1)C1CCN(S(=O)(=O)c2ccc(Cl)c([N+](=O)[O-])c2)CC1`, the call was inactive.

For the compound `O=C(COC(=O)c1ccc(F)c([N+](=O)[O-])c1)NC(=O)NCc1ccccc1`, the compound was classed as inactive.

`CN(CCC#N)C(=O)COC(=O)c1ccccc1C(=O)c1ccc(Cl)c([N+](=O)[O-])c1`: the outcome was inactive.

`N/C(=N\OC(=O)Cc1cccs1)c1ccccc1`: the compound was classed as inactive.

In the case of `Cc1ccn2c(Nc3ccccc3)c(-c3ccccn3)nc2c1`, the outcome was inactive.

With `O=C(NC1CCCCC1)C(c1cccnc1)N(C(=O)CCl)c1cccc(Cl)c1` (stereo not given), the result was inactive.

Consider `CC1Cc2cc(-c3csc(N)n3)ccc2O1` (stereo not given), for which the compound was classed as inactive.

Take `O=C(Cc1ccccc1)Nc1ccc(NC(=O)c2ccco2)nc1`: the result was inactive.

In the case of `CCOC(=O)c1ccc(NC(=O)c2ccc(C)c(S(=O)(=O)N3CCOCC3)c2)cc1`, the outcome was inactive.

As to `CCOC(=O)c1ccc(NC(=O)c2ccnn2C)cc1`, the compound was classed as inactive.

On to `CCOc1ccc(NC(=O)c2ccccn2)cc1`, for which the call was inactive.

On to `COc1ccc(NC(=O)c2cc(-c3ccccc3Cl)on2)cc1`, for which the compound was classed as inactive.

For `COc1ccccc1NS(=O)(=O)c1cc(NC(=O)c2ccc(Cl)nc2)ccc1Cl`, the compound was called inactive.

As to `O=C(O)c1ccc(C(=O)Nc2ccc(F)cc2)cc1`, the call was inactive.

As to `CCOc1ccc(C(=O)Nc2cccc(C(=O)O)c2C)cc1Cl`, the call was inactive.

For `O=C1c2ccccc2S(=O)(=O)N1Cc1nc2ccccc2s1`, the outcome was inactive.

Regarding `Cc1ccc2nc(-c3ccncc3)[nH]c2c1`, the call was inactive.

As to `Fc1ccc(-c2nnc(-c3ccc(F)cc3)o2)cc1`, the outcome was inactive.

Consider `COCCCn1[nH]c2c3c(ccc2c1=O)C(=O)c1ccccc1C3=O`, for which the compound was classed as inactive.

As for `O=C(Nc1nc2ccsc2c(=O)s1)C1CCC1`, the compound was called inactive.

Regarding `CN(c1ccc(O)cc1)c1nc(O)c(C2=c3ccccc3=NC2=O)s1`, the compound was called inactive.

For the compound `Cn1cc(C(=O)N/N=C/c2c(O)ccc3ccccc23)ccc1=O`, the outcome was inactive.

As to `Cc1cccc(-c2nc(C#N)c(NCc3ccco3)o2)c1`, the result was inactive.

For `O=C(NC1CCCCCC1)c1cc2ccccc2oc1=O`, the compound was called inactive.

Take `O=C(Nc1ccccc1)C1Cc2ccccc2CN1C(=O)c1ccco1` (stereo not given): the result was inactive.

With `C=CCNc1nc(-c2ccccn2)nnc1-c1ccccc1`, the call was inactive.

For `COc1ccc(NC(=O)Nc2ccc(F)c(F)c2)c(OC)c1`, the outcome was inactive.

For `CCn1c(/C=C/N(C)c2ccccc2)[n+](CC)c2ccc(Cl)cc21`, the result was inactive.

Take `CCOC(=O)c1ccc2c(c1)n(CC)c(/C=C/N(C)c1ccccc1)[n+]2CC`: the compound was called inactive.

Turning to `Nc1c2c(=O)oc(-c3ccccc3)cc2nn1-c1ccccc1`, the compound was called inactive.

In the case of `COc1cc(C(=O)Oc2c(CN3CCOCC3)cc(Cl)c3cccnc23)cc(OC)c1OC`, the outcome was inactive.

Turning to `COc1cccc(C(=O)N/N=C(/c2ccccc2)c2ccccn2)c1`, the call was inactive.

Turning to `O=c1nc(N/N=C/c2ccccn2)cn[nH]1`, the result was inactive.

For the compound `CC(C)c1ccc(CNc2ncccn2)cc1`, the call was inactive.
